# Source: ChEMBL document CHEMBL3988442, “University of Dundee, Small-Polar-MMV Screening Library” (2021)
# The campaign covered roughly 66,000 compounds. About 960 (1.5%) showed an effect of 50% or more. The full list was thinned out, with strong results kept by preference.
# System: Trypanosoma brucei
# Test: Trypanosoma brucei 72 hour study
# Assay type: functional, organism-based
# Design: scale not given: in the data most compounds retested in dose-response had high values
smiles,measurement,setting,value
Cc1ccc(C(NC(=O)C2CC2)c2cccc(S(C)(=O)=O)c2)cc1 (stereo unspecified),Percent Effect,"30 µM, 30.03 µM",-25.5%
CN(C)C(=O)CCNC(=O)Nc1sc2ccccc2c1Cl,Percent Effect,"30.3 µM, […]",-534.4%
CS(=O)(=O)CCNC(=O)Nc1sc2ccccc2c1Cl,Percent Effect,"30.3 µM, […]",-157.9%
CN(C)CC(C)(O)CNC(=O)Nc1sc2ccccc2c1Cl (stereo unspecified),Percent Effect,"30.3 µM, […]",103.3%
Cn1nc(COCC2CC2)c2c1CCN(Cc1cccs1)C2.O=C(O)C(F)(F)F,Percent Effect,"30.3 µM, […]",-72.61%
O=C(O)C(F)(F)F.c1cncc(N2CCCn3nnc(COCC4CC4)c3C2)c1,Percent Effect,"30.3 µM, […]",-2.195%
CN(C)CCN1C(=O)CCCC12CCCN(C(=O)c1cc[nH]n1)C2.O=C(O)C(F)(F)F (stereo unspecified),Percent Effect,"30.3 µM, […]",-2.017%
CCOc1ncccc1CNC(=O)NC(C)Cn1cccn1 (stereo unspecified),Percent Effect,10 µM,-0.2891%
same,Percent Effect,"30.3 µM, […]",0.8601%
Cc1cc(C)n(C2CCCN(C(=O)c3ccc(F)cc3F)C2)n1 (stereo unspecified),Percent Effect,"30 µM, 30.03 µM",59.51%
Cc1nc(C)n(C2CCCN(C(=O)c3ccc(F)cc3F)C2)n1 (stereo unspecified),Percent Effect,"30 µM, 30.03 µM",1.062%
Cc1cc(C)n(C2CCCN(C(=O)c3cccc(F)c3F)C2)n1 (stereo unspecified),Percent Effect,"30 µM, 30.03 µM",-91.58%
Cn1cc(N2C(=O)CC[C@@H]3[C@H]2CCN3CC2CCOCC2)cn1.O=C(O)C(F)(F)F,Percent Effect,"30.3 µM, […]",-7.648%
CC(=O)N1CCC2(CCN(Cc3ccccn3)C2=O)C1.O=C(O)C(F)(F)F (stereo unspecified),Percent Effect,"30 µM, 30.03 µM",1.584%
Clc1cc(Cl)cc(CN2CCC(NCc3cc[nH]n3)CC2)c1,Percent Effect,"30.3 µM, […]",90.13%
Clc1cc(Cl)cc(CN2CCC(NCc3ncc[nH]3)CC2)c1,Percent Effect,"30.3 µM, […]",-65.03%
Clc1cccc(N2CCC(NCc3cc[nH]n3)C2)c1 (stereo unspecified),Percent Effect,"30 µM, 30.03 µM",15.76%
Cc1ccc(CN2CCc3ncc(CNC(=O)C4CCC4)n3CC2)o1.O=C(O)C(F)(F)F,Percent Effect,"30.3 µM, […]",-36.54%
CCC(CNC(=O)c1ccccn1)N1CCc2ccccc2C1 (stereo unspecified),Percent Effect,"30 µM, 30.03 µM",-43.95%
CCC(C)(C)n1nnnc1C(c1cccs1)N1CCc2ccccc2C1 (stereo unspecified),Percent Effect,"30.3 µM, […]",99.92%
Cc1noc(C)c1C(=O)NCC(C)N1CCc2ccccc21 (stereo unspecified),Percent Effect,10 µM,-61.25%
CCC(C)(C)n1nnnc1C(c1cccs1)N1CCCCC1 (stereo unspecified),Percent Effect,"30.3 µM, […]",13.9%
CCC(C)(C)n1nnnc1C(c1cccs1)N1CCc2ccccc21 (stereo unspecified),Percent Effect,"30.3 µM, […]",72.61%
COc1ccc(-c2n[nH]c(C)c2CC(=O)N2CCOCC2)cc1,Percent Effect,"30 µM, 30.03 µM",6.943%
CNC(=O)c1cc2c(nc1NCC1CC1)CCN(S(C)(=O)=O)CC2.O=C(O)C(F)(F)F,Percent Effect,"30 µM, 30.03 µM",-3.721%
Cc1csc(C(=O)N2CC[C@H](Oc3cccnc3C)[C@@H](O)CC2)c1,Percent Effect,"30.3 µM, […]",-24.66%
COc1ccc(CN2CCn3cccc3C2C)cc1F (stereo unspecified),Percent Effect,"30 µM, 30.03 µM",11.74%
CC(C)c1ccc(CN2C(=O)C3(CCNCC3)Nc3ccccc32)cc1,Percent Effect,"30 µM, 30.03 µM",101.9%
NC(=O)c1ccc(CN2C(=O)C3(CCNCC3)Nc3ccccc32)cc1,Percent Effect,"30 µM, 30.03 µM",8.328%
N#Cc1cccc(CN2C(=O)c3ccccc3CS2(=O)=O)c1,Percent Effect,"30 µM, 30.03 µM",-36.86%
N#Cc1cccc(CN2C(=O)C3(CCNCC3)Nc3ccccc32)c1,Percent Effect,"30 µM, 30.03 µM",83.34%
CN1CC2(CCN(Cc3cccc(C#N)c3)CC2)CC1=O,Percent Effect,"30 µM, 30.03 µM",-2.169%
C=Cc1ccc(CN2C(=O)C3(CCNCC3)Nc3ccccc32)cc1,Percent Effect,"30 µM, 30.03 µM",-41.13%
O=C(O)C(F)(F)F.O=C(O)C(F)(F)F.c1cc(CN2Cc3nccn3CC(Cn3cncn3)C2)ccn1 (stereo unspecified),Percent Effect,"30 µM, 30.03 µM",-13.09%
CNC(=O)CN1CCc2c(CNc3nccs3)n[nH]c2C1.O=C(O)C(F)(F)F,Percent Effect,"30 µM, 30.03 µM",-11.16%
Cc1cc(N(C)CC2COc3ccccc3O2)nc(N)n1 (stereo unspecified),Percent Effect,"30.3 µM, […]",-9.48%
Cc1cc(N(C)CC2COc3ccccc3O2)nc(C)n1 (stereo unspecified),Percent Effect,"30.3 µM, […]",-13.97%
CCN1CC(CN(C)c2cc(C)nc(N)n2)Oc2ccccc21 (stereo unspecified),Percent Effect,"30.3 µM, […]",98.13%
CC(C)CS(=O)(=O)N1C[C@H]2C[C@H](C(=O)Nc3cccnc3)[C@@H](C1)O2,Percent Effect,"30 µM, 30.03 µM",-5.396%
COCCO[C@H]1CCN(c2ccc(C)nn2)[C@H]1Cc1cccnc1.O=C(O)C(F)(F)F.O=C(O)C(F)(F)F,Percent Effect,"30.3 µM, […]",-12.33%
COc1cc(N2C[C@@H]3COC[C@]3(COc3ccccn3)C2)ncn1.O=C(O)C(F)(F)F.O=C(O)C(F)(F)F,Percent Effect,"30.3 µM, […]",-11.8%
COc1ccccc1CN1C[C@@H]2COC[C@]2(COc2cccnc2)C1.O=C(O)C(F)(F)F.O=C(O)C(F)(F)F,Percent Effect,"30 µM, 30.03 µM",-13.45%
COc1cc(N2C[C@@H]3COC[C@]3(COc3ncccc3F)C2)ncn1.O=C(O)C(F)(F)F.O=C(O)C(F)(F)F,Percent Effect,"30 µM, 30.03 µM",51.8%
COc1cc(N2C[C@@H]3COC[C@]3(COCc3ccccn3)C2)ncn1.O=C(O)C(F)(F)F.O=C(O)C(F)(F)F,Percent Effect,"30 µM, 30.03 µM",-23.44%
COc1ccccc1CN1C[C@@H]2COC[C@]2(COCc2ccncc2)C1.O=C(O)C(F)(F)F.O=C(O)C(F)(F)F,Percent Effect,"30 µM, 30.03 µM",59.56%
Fc1cccc(CN2C[C@@H]3COC[C@]3(COCc3ccncc3)C2)c1.O=C(O)C(F)(F)F.O=C(O)C(F)(F)F,Percent Effect,"30 µM, 30.03 µM",-8.118%
